Data published in PubChem BioAssay (NCI).
The panel holds about 83,000 compounds, 20% with a hit somewhere; the sample as a whole holds those more often.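 Single-concentration screen, 48 h exposure, 96-well plates. Endpoint: percent growth. Below 10 = active.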 Unmarked numbers belong to inactive results. Activity calls are given as the source filed them.

tested on: SW-620 colon; assay: NCI-60 one-dose screen, 48 h (100 = growth as untreated, 0 = no growth, -100 = all killed); conditions: 10 µM unless noted
Method: Growth inhibition of the SW-620 human tumor cell line is measured as a screen for anti-cancer activity. Cells are grown in 96 well plates and exposed to the test compound for 48 hours. Compounds are tested at a single concentration, which is 10^-5 M for most compounds. The reported endpoint is percent growth (GI% or GIPRCNT), where numbers from 0 - 100% represent growth inhibition, and numbers from -100% - 0 represent cell death. For example, a value of 40 represents 60% growth inhibition. A value of 0 means no net growth occurred over the course of the experiment. A value of -40 indicates 40% of cells at the beginning of the experiment died by the end of the experiment. A value of -100 means all cells are dead at the end of the experiment.
NCI-60 Human Tumor Cell Lines Screen was performed using the standard one-dose NCI protocol, which is described in more detail at https://dtp.cancer.gov/discovery_development/nci-60/default.htm.
Compounds with GIPRCNT values below 10 were considered active. Activity score was based on GIPRCNT using the following formula: […]
Score is 0 for GIPRCNT values of 100 or above, 50 for GIPRCNT values of 0, and 100 for GIPRCNT values of -100.

| Structure (SMILES) | growth |
| --- | --- |
| O=C(NC(=S)N1CC=CCC1)c1ccccc1 | 103% |
| CC(O)C(F)(F)C(F)(F)C(F)(F)F (stereo not given) | 101% |
| CCOC(=O)/C(O)=C(\C=N\C(=S)Nc1ccc(Cl)c(Cl)c1)C(=O)OCC | 104% |
| Clc1ccc(/C=C/c2ccccn2)cc1 | 84.2% |
| O=C(CCl)Oc1ccc([N+](=O)[O-])cc1 | 113% |
| Nc1cc(N)ncn1 | 104% |
| CCCCCCCCCc1ccc(OC(C)=O)cc1 | 102% |
| C=CCC(OC(C)=O)c1ccc(OC)c(OC)c1 (stereo not given) | 98% |
| CCCCCCCCCCCCCCCCOc1ccccc1NC(=O)CC(C)=O | 110% |
| C[C@H](CCC[C@H](C)OS(=O)(=O)c1ccccc1)OS(=O)(=O)c1ccccc1 | 105% |
| C=CCNC(=S)N/C=C(/C(=O)c1ccccc1)c1ccccc1 | 98.9% |
| S=C(Sc1ccc(Cl)cc1)Sc1ccc(Cl)cc1 | -68% (active) |
| CC1(C)CCC(C)(C)NC(=S)N1 | 111% |
| OCC(O)COc1ccc(Cl)cc1Cl (stereo not given) | 114% |
| CC(C)N1CC(=O)N2CSCC2C1=O (stereo not given) | 102% |
| Cc1cc(Cc2ccccc2)c(O)c(Cc2ccccc2)c1 | 102% |
| NC(=S)N/N=C/c1ccc(OC(=O)COc2ccc(Cl)cc2)cn1 | 46.3% |
| CC(=O)/C(C)=N\OC(=O)Nc1ccccc1 | 107% |
| CCOC(=O)CNC | 98.2% |
| CC(C)Sc1ncnc2nc[nH]c12 | 108% |

| Structure (SMILES) | growth |
| --- | --- |
| CCCCn1cnc2c(=O)[nH]cnc21 | 117% |
| CC(=O)Nc1ccc(C(=O)c2ccc(S(=O)(=O)Nc3ccccc3)cc2)cc1 | 103% |
| CN1CCCN(C(c2ccccc2)c2ccc(Cl)cc2)CC1 (stereo not given) | 85.9% |
| CC(=O)N(C(C)=O)c1ccc(C)cc1 | 102% |
| COC(=O)c1ccccc1C(=O)c1c(C)cc(C)cc1C | 93.2% |
| Oc1cc(O)c2c(c1)O[C@H](c1ccc(O)c(O)c1)[C@@H](O)C2 | 106% |
| Cc1[nH]c(=S)[nH]c(=O)c1C | 109% |
| COC(=O)Cc1cc(COC(C)=O)ccc1C | 110% |
| Cc1cccc(-[n+]2noc(N)n2)c1 | 86.3% |
| NS(=O)(=O)c1cc(=O)[nH]c(=O)[nH]1 | 109% |
| NNC(=O)N/N=C1\C(=O)N(c2nccs2)C(=O)C(=O)C1c1nc2ccccc2s1 (stereo not given) | 96.1% |
| CCOc1ccc(NC(=S)N2CCC(CCCC3CCN(C(=S)Nc4ccc(OCC)cc4)CC3)CC2)cc1 | 98.3% |
| Cc1ccc2[nH]c3ccccc3c2c1 | 101% |
| CC(=O)OC(C)c1cccc(C#N)c1 (stereo not given) | 98.2% |
| Cc1cc(CC(=O)NCCO)n(CCO)c(=O)c1 | 98% |
| CCNC(=O)Oc1ccc[nH]c1=O | 105% |
| CC(CO)(CO)C(=O)O | 104% |
| CCOC(=O)c1cc(C)[nH]c(=O)c1C#N | 107% |
| O=S(=O)(c1ccc(NC(=S)NCc2cccnc2)cc1)N1CCCCC1 | 32.7% |
| CC1CCC(C)(C)c2ccccc21 (stereo not given) | 115% |
